# Laboratory results from PubChem BioAssay AID2153 (The Scripps Research Institute Molecular Screening Center, 2009).
# Hit rate of the full screen: of about 2,400 compounds, about 2,000 (83%) were called active. So high a share suggests a set chosen from earlier hits. Only a sample is shown. A number with no mark means an inactive call.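 The calls were made as follows: active = inhibition above the solvent-only control well mean plus 3 SD, limit set per screening run (cut at about 23% in these data); inactive = the rest.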
# Molecular target: Guanyl-specific ribonuclease T1 (Aspergillus oryzae (strain ATCC 42149 / RIB 40)) (UniProt P00651)
# Sequence (P00651 whole entry, looked up): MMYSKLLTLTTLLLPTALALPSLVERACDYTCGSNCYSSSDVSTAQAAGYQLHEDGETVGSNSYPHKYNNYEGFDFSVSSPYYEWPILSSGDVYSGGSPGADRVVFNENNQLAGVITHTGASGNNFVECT
# Test: blockers of Aspergillus RNase T1 cleavage – biochemical, fluorescence polarization, counter-screen for TPT1 inhibitor project (AID 2153);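 also: plate controls were DMSO wells with enzyme for no effect and wells without RNase T1 for full effect; inhibitors block cleavage so intact labeled substrate keeps polarization high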
# Conditions: 1536-well, at 5 µM, hits give high values
row,Compound,inhibition
1,CCN1C(=O)C(=Cc2c(C)n(CC(=O)NCC3CCCO3)c3ccccc23)C(=O)N(CC)C1=S (centres undefined),26.4% (active)
2,CC/C(=N\NC(=O)c1ccccc1O)c1c(O)n(Cc2ccccc2)c(=O)[nH]c1=O,35.2% (active)
3,O=C1NC(=O)N(Cc2ccco2)C(=O)/C1=C\c1ccc(-c2ccc(F)cc2)o1,20.3%
4,COc1ccccc1N=Nc1c(O)[nH]c(=S)[nH]c1=O,77.7% (active)
5,COc1ccc(N2C(=O)/C(=C/c3ccco3)C(=O)NC2=S)cc1,24.8% (active)
6,O=C1CC(=O)N(Cc2ccccc2)C(=O)N1CCCCCCN1C(=O)CC(=O)N(Cc2ccccc2)C1=O,34.1% (active)
7,O=C1NC(=O)N(Cc2ccco2)C(=O)/C1=C\c1cccn1CCOc1ccccc1,11.7%
8,CCCCC(=O)N/N=C/c1c(O)n(CC)c(=S)n(CC)c1=O,110% (active)
9,CC(C)n1c(=O)c(C=Nc2ccc(Br)cc2)c(O)n(Cc2ccco2)c1=O,28.4% (active)
